CF NFkB block: inhibitors of PAF-induced NF-kB signaling, primary screen, cell-based, GFP fluorescence, uHTS; 360,000 compounds, 0.86% hits; AID 588850, 2011; inhibition, % at 5 µM; KKLEB NF-kB-GFP reporter, GFP fluorescence overnight;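 active = at least 50% inhibition at 5 µM, scaled per plate between neutral and stimulator controls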;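 note: PAF is a Pseudomonas aeruginosa culture filtrate used as stimulus; plate controls were PAF-stimulated DMSO wells for no effect and unstimulated DMSO wells for full effect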
TWEAK Fn14 block: inhibitors of TWEAK-Fn14 signaling, primary screen, luciferase reporter cells, uHTS. inhibition, % at 10 µM. TWEAK-stimulated Fn14 reporter cells, luciferase luminescence, 8 h. 360,000 compounds, 2% hits; in the data active = inhibition above about 50%
LGR2 antag: inhibitors of bursicon-induced LGR2 CRE-luciferase signal, primary screen, cell-based, HEK293, CRE-luciferase reporter, bursicon stimulation; Drosophila bursicon receptor LGR2 (rickets); bursicon-stimulated, 4 h; inhibition, % at 9.99 µM; 380,000 compounds, 0.35% hits; AID 720647, 2013;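 active = drop in luminescence signal, shown as inhibition above about 50% in the replicate tests, limit read from the data, passing the limit was not always enough; inconclusive = probably only some replicates passing the limit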;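 note: agonist challenge used bursicon conditioned medium at about half maximal strength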
TROY NFkB inh: inhibitors of TROY-driven NF-kB signaling, primary screen, Q293 LMP1-TROYcd cells, NF-kB luciferase, uHTS; 360,000 compounds, 0.98% hits; inhibition, % at 10 µM; Q293 LMP1-TROYcd NF-kB luciferase reporter, 4 h;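 active = compounds whose plate-normalised and pattern-corrected inhibition of the luciferase reporter signal at the single screening dose is 50% or more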
KKLEB tox: cytotoxicity in KKLEB CF airway cells, primary screen, cytotoxicity control for CF NF-kB inhibitor project, cell-based, uHTS, fluorescence assay plates. KKLEB CF airway cells viability, ATPlite luminescence, overnight; active compounds read low; cells stimulated with P. aeruginosa culture filtrate. activity change (cytotoxicity), % at 5 µM. 360,000 compounds, 0.36% hits;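 active = corrected activity change at or below -50% at 5 µM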
EWS-Fli inh: EWS/Fli-driven NR0B1 reporter inhibitors, primary screen, A673 cells, NR0B1 luciferase, luminescence, MLPCN library; viability-normalised; inhibition, % at 12.6 µM; 350,000 compounds, 0.67% hits;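 active = mean inhibition of at least 50% after viability correction, with every replicate also passing that limit; inconclusive = mean reaches 50% but only one of two replicates passes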;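 note: firefly luciferase signal divided by Alamar Blue viability fluorescence both relative to DMSO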
An asterisk follows results filed as active; ? = inconclusive; · = not tested or not shown; ! = not active in a repeat. In the library only some 2.6% were active in any assay of this set; here they are far more common.

SMILES	CF NFkB block	TWEAK Fn14 block	LGR2 antag	TROY NFkB inh	KKLEB tox	EWS-Fli inh
Cc1sc2ncnc(N3CCC(C(=O)Nc4cc(S(C)(=O)=O)ccc4Cl)CC3)c2c1C	44.9	36.8	-3.1	41.4	-1.7	7.8
N#Cc1ccc(-c2ccc([C@@H]3[C@@H](CO)N4C(=O)CN(C(=O)C5CC5)C[C@@H]34)cc2)cc1	·	·	0.1	·	·	30.6
Cc1ccc(NC(=O)c2cnn(-c3ccccc3)c2C)cc1	-1.6	63.6*	44.7	0.9	-0.9	-4.6
O=C(NC1CCCCC1)NC1CC2CCC(C1)N2Cc1nnnn1Cc1ccc2c(c1)OCO2 (stereo unspecified)	12.7	87.2*	·	·	0.7	·
CCCNC(=O)N1[C@H](CO)[C@H](c2ccc(C#Cc3cccc(F)c3)cc2)[C@@H]1C#N	·	·	-0.9	·	·	-0.8
O=C(C[C@@H]1C=C[C@@H](NC(=O)Nc2ccc(F)cc2)[C@@H](CO)O1)NCc1ccccn1	·	·	10.8	·	·	0.7
COc1ccc(-n2c(C)c(C(C)=O)c(C(C)=O)c2C)cc1	8.0	15.8	11.2	20.9	-13.4	·
COCC(=O)Nc1ccc2c(c1)C(=O)N(C)C[C@@H](OC)[C@@H](C)CN(C(=O)c1cccnc1)[C@H](C)CO2	·	·	5.6	·	·	-13.9
Cc1ccc(S(=O)(=O)/N=C2\C=C(NS(=O)(=O)c3ccccc3)C(=O)c3ccccc32)c(C)c1	78.2*	-19.0	4.1	20.9	-5.6	-72.3
O=c1ccc(N=Nc2ccccc2)ccc1O	-11.0	2.4	-17.2	-29.3	3.2	14.9
O=C1Nc2ccccc2C1=Nc1ccc(Cl)cc1	19.4	-3.5	13.1	-8.7	7.3	37.0
CC(=O)Nc1ccc(NC2=Nc3ccccc3N3C2=Nc2c(c(C)nn2-c2ccccc2)C3c2ccccc2)cc1 (stereo unspecified)	2.7	96.2*	1.7	27.1	14.7	·
CCCCn1c(NC(=O)CC)c(C#N)c2nc3ccccc3nc21	4.3	-9.0	·	-2.6	1.6	·
COCC(C)n1c(C)cc(C(=O)COC(=O)c2c(NC(C)=O)sc(C)c2C)c1C (stereo unspecified)	0.5	15.2	·	65.0*	-1.1	·
C[C@H](CO)N1C[C@H](C)[C@@H](CN(C)C(=O)Cc2ccccn2)Oc2ncc(-c3ccc(F)cc3)cc2C1=O	·	·	-4.6	·	·	3.6
c1ccc(Oc2cccc(CN3CCCCC3)c2)cc1	-4.9	-15.5	·	-20.7	4.2	·
O=C(CSc1nccc(=O)[nH]1)Nc1cc(C(F)(F)F)ccc1N1CCOCC1	2.9	20.5	1.0	-0.2	-4.1	-0.7
COc1ccc(-n2c(O)c(/C=C3\C=Nc4ccccc43)c(=O)[nH]c2=O)cc1	-34.1	13.4	3.3	-1.2	-11.6	7.2
COc1ccc(/C=C2\SC(=S)N(CCCC(=O)N3CCOCC3)C2=O)cc1	0.3	94.7*	-10.8	-17.0	-5.8	·
Cc1ccc(NC(=S)Nc2ccc(C(C)C)cc2)cc1S(=O)(=O)N1CCCCCC1	16.2	67.3*	·	16.8	2.4	4.2
COc1ccc(-c2ccc(SCC(=O)N3c4ccccc4CC3C)nn2)cc1OC (stereo unspecified)	6.3	63.3*	·	-3.6	-20.3	·
CC1(C)CC(=O)C(C=NCC(N)=O)=C(O)C1	4.7	3.2	-13.6	5.0	3.0	-2.7
Cc1ccc(C(=O)n2c(N)nc3ccccc32)cc1	-3.9	99.3*	88.6*	72.8*	-49.4	74.9*
CCCCCn1c(N)c(-c2nc3ccccc3o2)c2c([N+](=O)[O-])nn(CC)c(=O)c21	13.1	-71.5	3.2	-5.7	-4.3	-3.8
C#CC(=O)N(c1cccc(OC)c1)C(C(=O)NC1CCCC1)c1cccs1 (stereo unspecified)	94.1*	54.7*	103.9*	27.9	-97.0*	43.6
SMILES	CF NFkB block	TWEAK Fn14 block	LGR2 antag	TROY NFkB inh	KKLEB tox	EWS-Fli inh
Cc1cccc(/C=C/C(=O)c2ccc(NC3=NCCCS3)cc2)c1	36.3	38.9	-43.6	29.6	-19.4	-3.3
O=C(/C=C/c1ccc(Cl)cc1)N1CCN(c2ccc([N+](=O)[O-])c(N3CCOCC3)c2)CC1	-18.9	64.3*	29.8	56.4*	-1.1	·
Cc1c(/C(O)=C2/C(=O)C(=O)N(Cc3cccnc3)C2c2cccs2)cnn1-c1ccccc1 (stereo unspecified)	-1.6	83.2*	·	84.8*	-5.5	·
O=C(CNC(=O)c1cccs1)c1ccc(Cl)cc1	6.3	23.4	-54.4	8.2	3.7	-38.5
CO[C@@H]1CN(C)C(=O)c2ccc(NC(=O)Nc3cccc(Cl)c3)cc2OC[C@@H](C)NC[C@H]1C	·	·	8.7	·	·	4.8
C=CCC[C@H](Cc1ccc(F)cc1)C(=O)OC[C@H](Cc1c[nH]c2ccccc12)NC(=O)[C@H](CC=C)CC(=O)N(CCO)Cc1ccccc1	30.4	57.0*	33.2	32.6	-13.2	23.2
COc1cc(NC(=O)c2ccccc2)c(OC)cc1Cl	-3.8	10.8	·	5.8	-12.1	·
N#C[C@H]1N[C@H](CO)[C@@H]1c1ccc(C2=CCCCC2)cc1	·	·	-10.8	·	·	-18.1
CCC(=O)N(C)C[C@@H]1Oc2cc(C#CC3CCCCC3)ccc2S(=O)(=O)N([C@@H](C)CO)C[C@H]1C	·	·	2.8	·	·	1.5
O=S(=O)(Cc1cc(Cl)nc(-c2ccncc2)n1)c1ccccc1	26.3	-15.9	34.8	51.4*	-5.4	32.3
CCC(C)(C)c1ccc(OCCCC[n+]2cccc(C)c2)c(C(C)(C)CC)c1	60.1*	76.9*	·	48.4	-48.3	0.1
c1ccc(CNc2ccc(N3CCOCC3)cc2)cc1	4.2	31.8	-10.0	65.0*	-12.8	-109.5
COCC#Cc1cnc2c(c1)C(=O)N([C@H](C)CO)C[C@@H](C)[C@@H](CN(C)C(=O)C1CC1)O2	·	·	8.6	·	·	-2.9
CC1=C/C(=N\Nc2ccccc2[N+](=O)[O-])CC(C)(C)C1	3.6	12.4	-28.2	58.4*	4.6	-2.7
Cc1ccc(S(=O)(=O)Nc2cccc3cccnc23)cc1	56.7*	106.9*	·	79.5*	6.4	·
COc1ccc(Cl)cc1NC(=S)NCCC(c1ccccc1)c1ccccc1	-7.4	26.7	5.1	24.8	7.7	-1.5
Cc1ccccc1-c1ccc([C@@H]2[C@H](CO)N3CCCCN(C(=O)Nc4ccc(F)cc4)C[C@@H]23)cc1	·	·	10.4	·	·	32.5
